# Several values for one entry are separate records, joined by “and”; a condition that tells them apart may be missing. Identical values can stand only once. Inconclusive results are not listed. Where a call stands in place of a potency, no number is given. Some structures have more than one record in an assay (separate samples or runs), and their calls can disagree. Activity calls are given as the source filed them. Unless noted, the call rests on the fitted dose curve; in most records, active means well fitted curve in the direction sought with a large enough effect in the repeat runs; inconclusive means weak or mixed curves; inactive means no such curve, though single readings can be large; an effect the other way counts as inactive or inconclusive.
# Experiments:
# [1] = qHTS assay for small molecule agonists of the p53 signaling pathway (AID 651631; calls by dose curve; further: nearly all actives have a fitted effect of over 15% in size; further: potency means the concentration at half of the fitted maximal effect)
# How it was run: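 We treat p53RE-bla HCT-116 cells with compounds for 16 h at 37 °C, add LiveBLAzer B/G FRET substrate for 2 h at room temperature, and measure fluorescence intensity.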
# [2] = qHTS assay for small molecules that induce genotoxicity in human embryonic kidney cells expressing luciferase-tagged ATAD5 (AID 651632); further: nearly all actives have a fitted effect of over 15% in size
# How it was run: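 Cells were seeded at 2,000 per well, dosed with compound, and incubated 16 hr at 37C in 5% CO2. Luciferase activity was then quantified after a 30 min room-temperature incubation with Amplite.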
# [3] = qHTS assay for small molecule agonists of the p53 signaling pathway - cell viability (AID 651633; calls by dose curve; further: nearly all actives have a fitted effect of over 30% in size; further: potency means the concentration at half of the fitted maximal effect)
# How it was run: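 Viability counter-read: CellTiter-Glo luminescence (30 min, room temperature) in the same p53RE-bla plates. These plates had been exposed to compounds for 16 h at 37 C.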
# [4] = qHTS assay for small molecules that induce genotoxicity in human embryonic kidney cells expressing luciferase-tagged ATAD5 - cell viability (AID 651634; calls by dose curve; further: nearly all actives have a fitted effect of over 25% in size)
# How it was run: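 Cells (HEK293T, luciferase-tagged ATAD5) are seeded at 2,000 per well, dosed with compound or DMSO vehicle, and incubated 15.5 hr at 37C and 5% CO2. CellTiter-Fluor is added for 30 min before fluorescence is measured.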
# [5] = qHTS assay for small molecule disruptors of the mitochondrial membrane potential - cell viability (AID 720634; calls by dose curve;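 further: human HepG2 liver cancer cells; series mostly up to about 83 µM; nearly all actives have a fitted effect of over 20% in size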)
# How it was run: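 Cytotoxicity was measured by ATP quantitation in HepG2 wells that had first been treated with compound for 1 hr and stained with m-MPI dye; CellTiter-Glo incubation was 30 min at room temperature.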
# [6] = qHTS assay for small molecule disruptors of the mitochondrial membrane potential (AID 720635); further: potency means the concentration at half of the fitted maximal effect
# How it was run: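 Mitochondrial membrane potential tracked with Mito-MPS dye, red aggregates (ex 540/em 590 nm) against green monomers (ex 490/em 535 nm). Compound treatment 1 hr at 37C, dye 30 min in HepG2.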
# [7] = qHTS assay to test for compound auto fluorescence at 590 nm (red) in HepG2 cells (AID 720674)
# How it was run: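 1 hr compound incubation on HepG2 cells, 37 C, 5% CO2; plate read ex 540 nm / em 590 nm; intensities reported as Rose Bengal sodium equivalents.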
# [8] = qHTS assay to test for compound auto fluorescence at 535 nm (green) in HepG2 cells (AID 720675)
# [9] = qHTS assay to test for compound auto fluorescence at 460 nm (blue) in HEK293 cells (AID 720678)
# How it was run: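 Blue read-out at excitation 405 nm and emission 460 nm follows overnight compound exposure of HEK293 cells at 37C in 5% CO2. Activity is given as auto fluorescence equivalency to triamterene.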
# [10] = qHTS assay to test for compound auto fluorescence at 590 nm (red) in HEK293 cells (AID 720679)
# How it was run: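 Red channel, Ex/Em 540/590nm; signal expressed as equivalency to Rose Bengal sodium. HEK293, 2,000 cells/well, 10% dialyzed FBS; 23 nL compound pinned after 4-5 hr attachment; overnight 37C/5% CO2 before reading.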
SMILES,Potency [1],outcome [2],Potency [3],Potency [4],Potency [5],Potency [6],outcome [7],outcome [8],outcome [9],outcome [10],"fluorescence, relative to Rose Bengal [7]","fluorescence, % of fluorescein control [8]","fluorescence, % of fluorescent control [10]"
CCNc1nc(NCC)nc(SC)n1,inactive,inactive,inactive,inactive,inactive,inactive,inactive,inactive,inactive,inactive,,,
Cn1c(CCCC(=O)O)nc2cc(N(CCCl)CCCl)ccc21,26.6 µM (active),inactive,inactive,inactive,inactive,inactive,inactive,inactive,inactive,inactive,,,
CCCC(C)(COC(N)=O)COC(N)=O,inactive,inactive,inactive,inactive,inactive,inactive,inactive,inactive,inactive,inactive,,,
CCN(CCO)CCn1c(Cc2ccccc2)nc2c1c(=O)n(C)c(=O)n2C,inactive,inactive,inactive,inactive,inactive,inactive,inactive,inactive,inactive,inactive,,,
CC1=C2[C@H]3OC(=O)[C@@H](C)[C@@H]3CC[C@@]2(C)C=CC1=O,inactive,inactive,inactive,inactive,inactive,inactive,inactive,inactive,inactive,inactive,,,
CCOP(=O)(CN(CCO)CCO)OCC,inactive,inactive,inactive,inactive,inactive,inactive,inactive,inactive,inactive,inactive,,,
CC(C)(C)c1cc(O)ccc1O,inactive,inactive,inactive and 29.8 µM (active),inactive,inactive,inactive and 22.1 µM (active),inactive,inactive,inactive,inactive,,,
CC#Cc1cc(C)nc(Nc2ccccc2)n1,inactive,inactive,inactive,inactive,inactive,27.3 µM (active),inactive,inactive,inactive,inactive,,,
CCSC(=O)Cl,inactive,inactive,inactive,inactive,inactive,inactive,inactive,inactive,inactive,inactive,,,
CCCCCCCCSC(=O)Oc1cc(Cl)nnc1-c1ccccc1,inactive,inactive,inactive,inactive,inactive,30.6 µM (active),inactive,inactive,inactive,inactive,,,
C=CC(=O)OCCN(C)C,inactive,inactive,inactive,inactive,inactive,inactive,inactive,inactive,inactive,inactive,,,
CCCCOC(C)=O,inactive,inactive,inactive,inactive,inactive,inactive,inactive,inactive,inactive,inactive,,,
ClCC1CO1 (stereo not drawn),inactive,inactive,inactive,inactive,inactive,inactive,inactive,inactive,inactive,inactive,,,
COP(=O)(O)OC,inactive,inactive,inactive,inactive,inactive,inactive,inactive,inactive,inactive,inactive,,,
Nc1c(Cl)c(F)nc(OCC(=O)O)c1Cl,inactive,inactive,inactive,inactive,inactive,inactive,inactive,inactive,inactive,inactive,,,
O=C(Cl)OCc1ccccc1,inactive,inactive,inactive,inactive,inactive,inactive,inactive,inactive,inactive,inactive,,,
CCCCCCCC(=O)Cl,inactive,inactive,inactive,inactive,inactive,inactive,inactive,inactive,inactive,inactive,,,
O=C/C=C/c1ccco1,inactive,inactive,inactive,inactive,inactive,inactive,inactive,inactive,inactive,inactive,,,
NC(=O)OCCCc1ccccc1,inactive,inactive,inactive,inactive,inactive,inactive,inactive,inactive,inactive,inactive,,,
CC(C)(C)C(=O)C(Cl)Cl,inactive,inactive,inactive,inactive,inactive,inactive,inactive,inactive,inactive,inactive,,,
OCC(Cl)CCl (stereo not drawn),inactive,inactive,inactive,inactive,inactive,inactive,inactive,inactive,inactive,inactive,,,
Cl/C=C/CCl,inactive,inactive,inactive,inactive,inactive,inactive,inactive,inactive,inactive,inactive,,,
C=CC1(C)OC(=O)N(c2cc(Cl)cc(Cl)c2)C1=O (stereo not drawn),inactive,inactive,inactive,inactive,inactive,54.5 µM (active),inactive,inactive,inactive,inactive,,,
CS(=O)(=O)Cl,inactive,inactive,inactive,inactive,inactive,inactive,inactive,inactive,inactive,inactive,,,

SMILES,Potency [1],outcome [2],Potency [3],Potency [4],Potency [5],Potency [6],outcome [7],outcome [8],outcome [9],outcome [10],"fluorescence, relative to Rose Bengal [7]","fluorescence, % of fluorescein control [8]","fluorescence, % of fluorescent control [10]"
CCOC(=O)CC(SP(=S)(OC)OC)C(=O)OCC (stereo not drawn),inactive,inactive,inactive,inactive,inactive,inactive,inactive,inactive,inactive,inactive,,,
C=C1CC[C@@]2(O)[C@H]3Cc4ccc(O)c5c4[C@@]2(CCN3CC2CC2)[C@H]1O5,inactive,inactive,inactive,inactive,inactive,inactive,inactive,inactive,inactive,inactive,,,
CCOC(=O)NC(C)(C)Cc1ccc(Cl)cc1,inactive,inactive,inactive,inactive,inactive,inactive,inactive,inactive,inactive,inactive,,,
COc1ccc2c(C(=O)c3ccc(Cl)cc3)c(C)n(CC(=O)O)c2c1,inactive,inactive,inactive,inactive,inactive,inactive,inactive,inactive,inactive,inactive,,,
C[N+]1(C)CCCCC1,inactive,inactive,inactive,inactive,inactive,inactive,inactive,inactive,inactive,inactive,,,
CC(C)(C)C(=O)Cl,inactive,inactive,inactive,inactive,inactive,inactive,inactive,inactive,inactive,inactive,,,
ClC(Cl)(Cl)Cl,inactive,inactive,inactive,inactive,inactive,inactive,inactive,inactive,inactive,inactive,,,
CC(Cc1ccccc1)NCCn1cnc2c1c(=O)n(C)c(=O)n2C (stereo not drawn),inactive,inactive,inactive,inactive,inactive,inactive,inactive,inactive,inactive,inactive,,,
C=CCc1cc(OC)c2c(c1)OCO2,inactive,inactive,inactive,inactive,inactive,inactive,inactive,inactive,inactive,inactive,,,
COC(=O)[C@@H](N)CCCN/C(N)=N/[N+](=O)[O-],inactive,inactive,inactive,inactive,inactive,inactive,inactive,inactive,inactive,inactive,,,
BrCc1ccc(Br)cc1,inactive,inactive,inactive,inactive,inactive,inactive,inactive,inactive,inactive,inactive,,,
O=C1CCCCC1Cl (stereo not drawn),inactive,inactive,inactive,inactive,inactive,inactive,inactive,inactive,inactive,inactive,,,
Clc1nc(Cl)nc(Nc2ccccc2Cl)n1,inactive,inactive,inactive,inactive,inactive,inactive,inactive,inactive,inactive,inactive,,,
COC1=CC(=O)O[C@@H](/C=C/c2ccccc2)C1,inactive,inactive,inactive,inactive,inactive,inactive,inactive,inactive,inactive,inactive,,,
CCCCCCC1CCOC1=O (stereo not drawn),inactive,inactive,inactive,inactive,inactive,inactive,inactive,inactive,inactive,inactive,,,
CC(C)(C1CCC(O)CC1)C1CCC(O)CC1 (stereo not drawn),inactive,inactive,inactive,inactive,inactive,7.7 µM (active),inactive,inactive,,inactive,,,
CC(C)(O)C(Cl)(Cl)Cl,inactive,inactive,inactive,inactive,inactive,inactive,inactive,inactive,,inactive,,,
S=C=S,inactive,inactive,inactive,inactive,inactive,inactive,inactive,inactive,,inactive,,,
CCOc1cc(OP(=S)(OC)OC)nc(CC)n1,inactive,inactive,inactive,inactive,inactive,,inactive,inactive,inactive,inactive,,,
C#CCOC(=O)/C=C(C)/C=C/CC(C)CCCC(C)C (stereo not drawn),inactive,inactive,inactive,inactive,inactive,,inactive,inactive,inactive,inactive,,,
CCC(C(N)=O)N1CCCC1=O (stereo not drawn),inactive,inactive,inactive,inactive,inactive,inactive,inactive,inactive,inactive,inactive,,,
CC(C)N(Cc1ccccc1)C(=O)C(C)(C)C,inactive,inactive,inactive,inactive,inactive,,inactive,inactive,inactive,inactive,,,
CC(=O)OCC1=C(C(=O)O)N2C(=O)[C@@H](N)[C@H]2SC1,inactive,inactive,inactive,inactive,inactive,inactive,,,,,0.341% [at 18.6 µM] (inactive),0.0248% [at 18.6 µM] (inactive),0.0847% [at 18.6 µM] (inactive)

# Reference: PubChem BioAssay (Tox21)
